This is part of a sample that, as a whole, favours compounds with a hit. Of some 79,000 tested, about 15% had one in any assay. Active and inactive are the calls of the source. Rule as the data show it: active = growth inhibition above about 70%; inactive = the rest.
Tests used:
[1] = NCI Yeast Anticancer Drug Screen. Data for the rad50 strain (AID 155);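 also: 0% = growth of vehicle-only cultures of the same strain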; details: S. cerevisiae rad50 strain growth inhibition; at 50.0 µM; active compounds read high
Procedure, shortened: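 Yeast carrying a defined DNA repair defect were exposed to test compounds, and growth was compared with vehicle-treated controls to give percent inhibition.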

[2] = NCI Yeast Anticancer Drug Screen. Data for the mec2-1 strain (AID 157); details: S. cerevisiae mec2-1 strain, at 50.0 µM, active compounds read high
Procedure, shortened: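 mec2-1 yeast strain, carrying an alteration in DNA damage repair or cell cycle control, was exposed to compounds; growth inhibition was measured relative to vehicle-treated controls.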

[3] = NCI Yeast Anticancer Drug Screen. Data for the sgs1 mgt1 strain (AID 161);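 also: 0% = growth of cultures given vehicle only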; details: S. cerevisiae sgs1 mgt1 strain, at 50.0 µM, active compounds read high
Procedure, shortened: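 Growth of a repair-deficient yeast mutant was monitored after compound treatment and expressed as inhibition relative to vehicle-treated cultures.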

[4] = NCI Yeast Anticancer Drug Screen. Data for the cln2 rad14 strain (AID 165);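 also: 0% = growth equal to vehicle treated cultures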; details: S. cerevisiae cln2 rad14 strain, at 50.0 µM, active compounds read high
Procedure, shortened: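 Yeast carrying cln2 and rad14 alterations (cell cycle control and DNA damage repair) were exposed to compounds. Growth inhibition was measured against vehicle-treated controls.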

[5] = NCI Yeast Anticancer Drug Screen. Data for the bub3 strain (AID 167); details: S. cerevisiae bub3 mutant strain, at 50.0 µM, active compounds read high
Procedure, shortened: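 Compounds were applied to a genetically altered yeast strain carrying a cell-cycle control defect. Growth inhibition was scored against vehicle-treated controls.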

[6] = NCI Yeast Anticancer Drug Screen. Data for the mlh1 rad18 strain (AID 175); details: S. cerevisiae mlh1 rad18 strain growth inhibition; at 50.0 µM; active compounds read high
Procedure, shortened: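 Growth inhibition of the yeast strain was measured after compound exposure and expressed relative to vehicle-treated controls. The strain carries defined defects in DNA damage repair.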

Measured: growth inhibition

COc1ccccc1C1CCCCC1OS(=O)(=O)c1ccc(C)cc1 (stereo unspecified)
inactive: [1] -1.15% | [2] 3.45% | [3] -18.4% | [4] -9.65% | [5] 12.2% | [6] -9.8%

COc1cc(C2OCC3C(c4ccc(O)c(OC)c4)OCC23)ccc1O (stereo unspecified)
inactive: [1] 6% | [2] -20.4% | [3] 10.9% | [4] 23.4% | [5] 0.2% | [6] 14.6%

Cc1cc(Cl)cc(Cl)c1OCC(=O)Nc1ccc(Cl)cc1
inactive: [1] 6.45% | [2] 2.45% | [3] 8.5% | [4] 4% | [5] 21.9% | [6] -7.7%

Clc1ccc(Cl)c(NNc2cc(Cl)ccc2Cl)c1
inactive: [1] -29.1% | [2] -45.5% | [3] -3.9% | [4] -0.9% | [5] -39.5% | [6] -34.5%

O=C1Nc2ccccc2C1=Nc1cccc2ncccc12
inactive: [1] 3.35% | [2] -7.75% | [3] -11.1% | [4] -4.5% | [5] 8.7% | [6] 15.4%

CC(=O)OC1CCC2(C)C3=C(C(=O)CC2C1(C)C)C1(C)CCC(C(C)CCCC(C)C)C1(C)CC3 (stereo unspecified)
inactive: [1] 0.3% | [2] 1.6% | [3] -25.4% | [4] 3.15% | [5] 4.3% | [6] -0.6%

CCCCC1(CCO)C(=O)N=C(N)NC1=O (stereo unspecified)
inactive: [1] -15% | [2] -3.85% | [3] -8.05% | [4] -22.9% | [5] -5.6% | [6] -15.8%

O=C(NCCCl)NC(Cc1ccccc1)Cc1ccccc1
inactive: [1] 6.65% | [2] 10.7% | [3] 15% | [4] 53.7% | [5] 2.1% | [6] 31.4%

CN(C)CCNC(=O)c1ccc(Cl)c2cc3ccccc3nc12
active: [1] 83.3% | [6] 85.8%
inactive: [2] 66.3% | [3] 58% | [4] 50.7% | [5] 15.7%

Cc1ccc2nc(-c3ccc(Cl)cc3Cl)oc(=O)c2c1
inactive: [1] -9.35% | [2] 3.8% | [3] 20.4% | [4] -12.8% | [5] 20.6% | [6] -7.15%

Cc1cc(N(CCC#N)S(=O)(=O)c2ccccc2)ccc1C=Nc1ccc(C(=O)O)cc1
inactive: [1] -12.2% | [2] -8.35% | [3] -6.15% | [4] -3.8% | [5] 1.85% | [6] -6.85%

COC(OC)c1cccc2c1C1(O)CCC3(CC21)OCCCCO3 (stereo unspecified)
inactive: [1] -9.35% | [2] -26.4% | [3] -42.5% | [4] -11.6% | [5] -42.9% | [6] -23.1%

O=S1(=O)OCCOS(=O)(=O)C1F
inactive: [1] -69% | [2] -4.65% | [3] -22.4% | [4] -23.2% | [5] -5.35% | [6] -16.1%

CNC(=O)NC1C(CO)OC2OC(C)(C)OC21 (stereo unspecified)
inactive: [1] 6.5% | [2] 5.25% | [3] 10.4% | [4] -35.3% | [5] -9.85% | [6] 2.55%

CCOc1ccc(NC(=O)C(=O)C(C(=O)c2ccc3ccccc3c2)C2OC(=O)c3ccccc32)cc1 (stereo unspecified)
inactive: [1] 13.1% | [2] 3.45% | [3] -2.4% | [4] -17.6% | [5] 7.85% | [6] 6.8%

Cc1cn(C2CC3OP(=O)(OCc4ccccc4)OCC3O2)c(=O)[nH]c1=O (stereo unspecified)
inactive: [1] 5.35% | [2] 7.1% | [3] 16.1% | [4] 7.25% | [5] 8% | [6] 4.15%

CNC(=S)NNC(=O)c1ccncc1
inactive: [1] 11.4% | [2] 10.7% | [3] 13.6% | [4] 18.6% | [5] -0.65% | [6] 13.3%

O=c1[nH]n2c(=O)cc[nH]c2c1-c1nnns1
inactive: [1] -15.8% | [2] -2.95% | [3] -36.1% | [4] 9.65% | [5] -21.1% | [6] -25.2%

NCCSSCCCCSSCCN
inactive: [1] -8.95% | [2] -0.7% | [3] -13.7% | [4] -43.2% | [5] -1.2% | [6] -1.9%

CN(C)N=Nc1cccc(Cl)c1
inactive: [1] 25.9% | [2] 0.6% | [3] 10.3% | [4] 16.2% | [5] 8.8% | [6] 14.2%

COC(=O)C(NC(=O)C(C)N1C(=O)CCC(NS(=O)(=O)c2ccc(C)cc2)C1=O)C(C)C (stereo unspecified)
inactive: [1] 30.1% | [2] 8% | [3] 9.4% | [4] 1.05% | [5] 3.55% | [6] 15.8%

C=CN1C(=O)NC(C)(CC(C)C)C1=O (stereo unspecified)
inactive: [1] -1.15% | [2] -10.2% | [3] -6% | [4] 6.75% | [5] -7.25% | [6] 18.4%

Cc1ccc(S(=O)(=O)Oc2c([N+](=O)[O-])cc(-c3ccccc3)cc2[N+](=O)[O-])cc1
inactive: [1] 47.8% | [2] 37.4% | [3] 63% | [4] 34.5% | [5] 0.7% | [6] 31%

CC1CCC(CC(N)=O)C1(C)C (stereo unspecified)
inactive: [1] 11.8% | [2] -7.15% | [3] 2.75% | [4] -22.2% | [5] 2.85% | [6] 0.35%

c1ccc(N=c2snc3scc(-c4ccccc4)n23)cc1
inactive: [1] 28.4% | [2] 6.95% | [3] 13.8% | [4] 17.6% | [5] 33.5% | [6] 16.6%

CC(C)(C)OC(=O)C(C1NC2C(=O)OCC2(CO)S1)N1C(=O)c2ccccc2C1=O (stereo unspecified)
inactive: [1] 38.6% | [2] -1.65% | [3] 25.9% | [4] -6.35% | [5] -1.75% | [6] 12.5%

FC(F)(F)c1ccc2c(c1)N(CCCN1CCN(CCN3CCCCC3)CC1)c1ccccc1S2
active: [1] 88.9% | [3] 89% | [5] 87.4% | [6] 91.8%
inactive: [2] 46% | [4] 27.2%

CN1C(=O)N(C)C(N2CCCC2)c2c1nc1ccccn1c2=O (stereo unspecified)
inactive: [1] -11.7% | [2] -30.8% | [3] -41.8% | [4] 5.15% | [5] -5% | [6] -29.4%

N#C/C(=C\NC(=S)C(N)=S)C(=O)c1ccc2ccccc2c1
inactive: [1] 40.4% | [2] 30.3% | [3] 40.5% | [4] 33.5% | [5] 24.3% | [6] 50.9%

CCCCCCCCCCCCCCCCCC(=O)OCC1OC(OC2(OC(=O)CCCCCCCCCCCCCCCCC)OC(COC(=O)CCCCCCCCCCCCCCCCC)C(OC(=O)CCCCCCCCCCCCCCCCC)C2OC(=O)CCCCCCCCCCCCCCCCC)C(OC(=O)CCCCCCCCCCCCCCCCC)C(OC(=O)CCCCCCCCCCCCCCCCC)C1OC(=O)CCCCCCCCCCCCCCCCC (stereo unspecified)
inactive: [1] 17.2% | [2] 6% | [3] 25.4% | [4] -2.75% | [5] 17.9% | [6] 23.8%

CCOC(=O)NCC1(c2ccccc2)CCN(Cc2ccccc2)CC1
inactive: [1] -9.75% | [2] -17.6% | [3] -11.9% | [4] 1.35% | [5] -14.9% | [6] -1.7%

Cc1cc2c(nn1)CCc1c-2no[n+]1[O-]
inactive: [1] 3.15% | [2] -32.1% | [3] -10.4% | [4] 22.5% | [5] 3.45% | [6] -2.8%

CC(C)(C)n1c(=O)n(-c2ccccc2)n(C(C)(C)C)c1=O
inactive: [1] 45.5% | [2] -11.8% | [3] -28.2% | [4] 3% | [5] -27.7% | [6] -11%

CSC1=NC(C)(C)N=C(Oc2cc(Cl)cc(Cl)c2)N1
inactive: [1] -14.9% | [2] -22.3% | [3] -24.9% | [4] -8.7% | [5] -27.5% | [6] -9.8%

O=C=Nc1cccc([N+](=O)[O-])c1
inactive: [1] -0.65% | [2] -5.7% | [3] -0.75% | [4] -5.05% | [5] -27.9% | [6] -40.5%

Cc1n[nH]c(=S)n1N
inactive: [1] -9.4% | [2] -1.9% | [3] -24.4% | [4] -25.9% | [5] -14.5% | [6] -3.5%

CN1CC[C@H]([C@@H](O)c2ccccc2)C1=O
inactive: [1] 4.95% | [2] -7% | [3] -3.5% | [4] -34.4% | [5] 0.35% | [6] 5.7%

CCOC(=O)N1N=NC(c2ccccc2)C1(c1ccccc1)N1CCOCC1 (stereo unspecified)
inactive: [1] 38.8% | [2] -14.8% | [3] 30.3% | [4] 4.05% | [5] 10.4% | [6] 8.7%

CCOc1ccc(Nc2nc(N)nc(N)c2N)cc1
inactive: [1] 2.85% | [2] 10.8% | [3] -8.95% | [4] -13.7% | [5] -20.4% | [6] 3.8%

CCN(CC)C(=O)c1cccc(N)c1
inactive: [1] 12.6% | [2] -11.3% | [3] 11.5% | [4] 11% | [5] 25.3% | [6] 14%

Cc1cc(C)c(C(=O)c2ccccc2C(=O)c2ccccc2)c(C)c1
inactive: [1] 20.5% | [2] -5.55% | [3] 17.2% | [4] 20.2% | [5] 20.6% | [6] 11.5%

Reference: PubChem BioAssay (NCI)
